GLP1R cytotox: qHTS of GLP-1 Receptor Inverse Agonists: Cytotox Screen. actives 0.13% (n = 410,000). Potency, µM (highest dose often 38.3 µM), for inactives: at the highest dose activity change, negative = inhibition, usual class: inhibitors. HEK293 cAMP-luciferase reporter cells, luminescence, 24 h;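 note: loss of luciferase light is scored as toxicity; % is set by controls: 0 for no effect and ±100 for the full control effect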
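Step one: seed cells (200 cells/uL, DMEM with 10% Nu serum, 1% pen-strep). Step two: 12-hour incubation at 37 deg C. Step three: pin 23 nL compound, incubate 24 hr. Step four: add luciferase reagent, read luminescence 12 min later.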
BRCA1 expr up: qHTS Assay to Identify Small Molecule Activators of BRCA1 Expression; Potency, µM (top dose mostly 46.1 µM), for the others: at the top dose activation, actives largely listed as activators; actives 1.1% (n = 380,000); MCF7-BRCA1-FFLuc reporter, luminescence, 48 h; response scale: scaled: vehicle 0%, 10 µM genistein 100%; note: nearly all actives have a fitted effect of over 80% in size
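MCF7 cells carrying a BRCA1-firefly luciferase reporter (2000 cells/well, phenol-red free MEM) were attached for 2 h at 37 °C, then given compounds for 48 h. Luminescence was read 15 min after luciferase reagent; activity normalized to genistein (10 microM) and DMSO.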
GLP-1R inv ag: qHTS of GLP-1 Receptor Inverse Agonists (Inhibition Mode) | Potency, µM (highest dose often 38.3 µM), for the others: at the top dose activity change, negative = inhibition, hits mostly inhibitors | HEK293 GLP-1R CRE-luciferase, luminescence, 24 h; GLP-1R form is constitutively active | Glucagon-like peptide 1 receptor (Homo sapiens), P43220 | actives 1.6% (n = 410,000); note: % is set by controls: 0 for no effect and ±100 for the full control effect; nearly all actives have a fitted effect of over 55% in size
Target sequence (P43220 whole entry, looked up): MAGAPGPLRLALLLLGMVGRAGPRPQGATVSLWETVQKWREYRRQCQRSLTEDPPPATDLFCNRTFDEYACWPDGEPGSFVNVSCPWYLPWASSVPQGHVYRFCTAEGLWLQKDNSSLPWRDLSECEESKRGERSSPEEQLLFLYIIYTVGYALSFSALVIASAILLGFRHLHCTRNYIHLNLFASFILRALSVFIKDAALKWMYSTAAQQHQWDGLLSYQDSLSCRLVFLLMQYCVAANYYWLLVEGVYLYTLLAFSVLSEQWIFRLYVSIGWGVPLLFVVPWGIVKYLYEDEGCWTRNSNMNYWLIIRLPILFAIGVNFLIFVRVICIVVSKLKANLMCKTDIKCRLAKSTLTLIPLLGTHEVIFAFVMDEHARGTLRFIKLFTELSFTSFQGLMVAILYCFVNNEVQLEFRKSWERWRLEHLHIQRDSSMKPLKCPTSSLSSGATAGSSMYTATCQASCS
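HEK293 cells stably co-expressing constitutively active GLP-1R and a cAMP-responsive luciferase reporter were seeded in DMEM with 10% Nu serum, given compounds after 12 h, and incubated 24 h at 37 deg C. Luminescence was then read.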
GLP-1R agonist: qHTS of GLP-1 Receptor Agonists | Glucagon-like peptide 1 receptor (Homo sapiens), P43220 | HEK293 GLP-1R CRE-luciferase, luminescence, 4-6 h; cells express a hypersensitive GLP-1R form | actives 0.007% (n = 380,000) | Potency, µM (top dose mostly 45.6 µM), for the others: at the top dose activation, hits mostly activators; note: % of control where 0% means no effect
Mito fusion yeast: qHTS Assay for Small Molecule Inhibitors of Mitochondrial Division or Activators of Mitochondrial Fusion | S. cerevisiae fusion-defective mutant growth rescue, CellTiterGlo 48 h | Potency, µM (top dose mostly 46.1 µM), for the others: top-dose growth rescue (activation), actives largely listed as activators | actives 0.23% (n = 320,000) | AID 485298, 2010; note: % of control where 0% means no effect; nearly all actives have a fitted effect of over 45% in size
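Temperature-sensitive fusion-defective S. cerevisiae (e.g. fzo1-1, mgm1-5) were grown with compound in YPEG medium (3% ethanol, 3% glycerol) for 48 hours at 37C. Growth rescue was measured as viability by CellTiterGlo luminescence after 10 minutes at ambient.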
Numbers without * were called inactive; u = inconclusive; x = no result shown; [ ] = remark or other dose. This is a sample that favours compounds with a hit; in the whole collection about 2.8% have one here. Calls come from the whole dose curve; as a rule, active = well fitted curve in the direction sought with a large enough effect; inconclusive = small, poorly fitted or top-dose-only effect, or another doubt; inactive = no such curve, though single readings can be large; an effect the other way counts as inactive or inconclusive. Potency is the fitted concentration of half-maximal effect.

SMILES	GLP1R cytotox	BRCA1 expr up	GLP-1R inv ag	GLP-1R agonist	Mito fusion yeast
O=C(Nc1ccc(Cl)cc1)C1C2CCCCC21 (configuration not stated)	1%	2.2µM*	-11%	-4%	-3%
O=S(=O)(c1ccc2c(c1)OCO2)N1CCN(c2nnnn2-c2ccccc2)CC1	1%	-1%	23%	7%	5µM*
Cc1[nH]n2c(=O)cc(-c3ccc([N+](=O)[O-])cc3)nc2c1-c1ccccc1	u	-92%	u	-12%	x
Cc1cccc(NC(=O)c2cc([N+](=O)[O-])ccc2Cl)c1O	-5%	-26%	u	0%	1%
COc1cccc(NC(=O)CN(C)C(=O)Cc2ccc3c(c2)OCCO3)c1	-1%	9%	7%	1%	-6%
Cc1cc(Cl)ccc1C1=CC(=O)C[C@H](c2ccc(F)cc2)C1	-3%	3%	11µM*	-2%	u
C/C(=N\NC(=O)c1ccc(F)cc1)c1ccccn1	-27%	-53%	1.1µM*	0%	-47%
COc1cc2c(C(=O)N3CCN(C)CC3)c(C)oc2cc1Br	5%	-6%	-25%	-9%	-3%
O=C(CN1CCCC1)Nc1ccccc1Cl	-1%	0%	10%	-8%	-6%
CC(=O)Nc1ccc(C2=NNC(=Nc3cccc(S(=O)(=O)N(C)C)c3)SC2)cc1	u	-79%	u	-4%	2%
Cc1ccc(NC(=O)CSCC(=O)NCc2ccco2)cc1	-2%	1%	1%	3%	-3%
CC12CC(c3ccccc3O1)N(C(=O)c1ccco1)C(=S)N2c1ccccc1 (configuration not stated)	u	-5%	u	-1%	5%
CCn1c2ccccc2c2cc(CNCCCN3CCOCC3)ccc21	u	-11%	u	-4%	-16%
CN(C)/C=C1\Oc2ccc3ccccc3c2C1=O	73%	7.1µM*	63%	2%	9%
Cc1ccc(C(CNC(=O)Nc2ccc(Cl)cc2)N2CCN(C)CC2)cc1 (configuration not stated)	0%	21%	8.9µM*	-6%	1%
CCOC(=O)c1oc2ccc(Br)cc2c1NC(=O)CN1CCN(C)CC1	-3%	-30%	8.9µM*	10µM*	1%
Cc1cc(C(=O)COC(=O)Cc2n[nH]c(=O)c3ccccc23)c(C)n1CC(F)(F)F	-2%	0%	19%	17%	3%
CCc1ccc(OC(=O)Nc2ccccc2)cc1	13%	2.8µM*	9%	-3%	3%
S=C(N/N=C/c1ccc(Br)cc1)N1CCCCC1	3%	8.9µM*	4%	5%	-12%
O=C(CCc1ccccc1)Nc1ccc2c(c1)OCO2	10%	93%	4%	20%	4%
Fc1cccc(/C=N/Nc2nc3ccccc3[nH]2)c1	u	4.5µM*	2%	1%	-2%
O=C(CCCSc1nc2ccccc2[nH]1)Nc1nnc(C2CC2)s1	-12%	-2%	3%	17%	-2%
Cc1cc(C)n(-c2nc3ccccc3nc2N2CCCC2)n1	-1%	-27%	-27%	5%	0%
O=C(Cc1c[nH]c2ccccc12)OCC(=O)c1ccccc1	1%	10%	13µM*	2%	0%
COC(=O)c1sc(NC(=O)c2c(C)noc2C)nc1C	-12%	18%	39%	6%	-2%
SMILES	GLP1R cytotox	BRCA1 expr up	GLP-1R inv ag	GLP-1R agonist	Mito fusion yeast
CC(C)NC(=O)c1onc(CSc2ccccc2F)c1C(=O)O	1%	-1%	-3%	-2%	2%
Cc1ccc(S(=O)(=O)NCCC(=O)NC2CC2)cc1	-2%	-5%	-2%	-8%	-6%
CCOc1ccc(C(=O)OCC(=O)N(Cc2ccccc2)Cc2ccccc2)cc1OC	-10%	-35%	10µM*	5%	8%
O=C(Nc1ccc(F)cc1)NC1CCN(Cc2c(F)cccc2Cl)CC1	2%	-8%	u	19%	1%
CC(=O)NC(CCS(C)(=O)=O)C(=O)Nc1cccc2ccccc12 (configuration not stated)	3%	2%	-13%	0%	-1%
c1ccc(-c2cn(-c3ccccc3)c3ncnc(N4CCCCC4)c23)cc1	-6%	-72%	3.2µM*	3%	2%
COc1ccc2cc(C3=CCCCC3)ncc2c1	9%	2.8µM*	-3%	-4%	-12%
CC1c2[nH]c3ccccc3c2C[C@H]2C(=O)N(CCCO)CC(=O)N12 (some centres not stated)	7%	-6%	8%	-4%	-9%
O=C(Oc1c(Cl)cc(Cl)c2cccnc12)c1cccc([N+](=O)[O-])c1	u	-67%	13µM*	2%	18%
O=C(C1CC12CCCC2)N1CCC(CO)(Cc2ccccc2Cl)CC1 (configuration not stated)	0%	-7%	10µM*	-2%	6%
CSc1ccc(CN(C)C(=O)c2cccc(S(=O)(=O)NCc3ccccc3)c2)cc1	-2%	-9%	5µM*	9%	4%
COc1ccc(NC(=O)CNC(=O)c2cccs2)cc1Cl	-9%	39%	39%	8%	0%
C=CCN(CC=C)C(=S)NC(=O)c1ccc(C)c(Br)c1	u	-50%	3.2µM*	-3%	u
CN(C)CCNc1ncnc2c1cnn2-c1ccc(Cl)cc1	u	-74%	3.2µM*	-14%	1%
NC(N)=N/N=C(\N=Nc1ccccc1)c1cccc2cccnc12	-32%	-50%	-10%	-2%	x
COc1ccc(OCc2cc(C(=O)N3CCCCCC3)no2)c(Cl)c1	1%	u	u	11%	-8%
S=C(Nc1ccccc1Cl)N(Cc1ccccc1)Cc1ccccn1	u	-8%	10µM*	5%	18µM*
Cc1ccc(C(=O)C2CCN(C(=O)c3ccc(C)cc3)CC2)cc1	0%	-5%	8.9µM*	-7%	14%
CC1(C(=O)NCCc2ccccc2)Cc2c(-c3ccc4c(c3)OCO4)ccnc2O1 (configuration not stated)	-28%	0%	u	0%	x
O=C1c2ccccc2N2C(=O)c3ccccc3C2N1O (configuration not stated)	-7%	2%	-30%	-9%	2%
COc1cc(/C=C2\SC(=S)N(Nc3ccccc3)C2=O)ccc1O	10µM*	u	u	-1%	15%
CC[C@H](CO)Nc1nc(Nc2cccc(Cl)c2)c2ncn(C(C)C)c2n1	u	-77%	u	-16%	-55%
Cc1cccc(COC[C@H](Cc2ccccc2)N2CCN(C(=O)c3cc(Cl)cc(Cl)c3)CCC2=O)c1	u	-30%	11µM*	-2%	x

Bioassay records from PubChem.
